Results on eight sequences are retold here after PMC7862700, “An all-to-all approach to the identification of sequence-specific readers for epigenetic DNA modifications on cytosine”.

Assay in all cases: DAPPL (digital affinity profiling via proximity ligation, sequencing); 10 mM Tris-HCl pH 7.5, 50 mM NaCl, 1 mM DTT, 4% glycerol, room temperature, 30 min; GST-TFs on glutathione beads, 16-mer random dsDNA library, 0.1% formaldehyde crosslink after washing; high values mean tight binding
Common to all, as to details: protein: recombinant; tags: N-terminal GST; dsDNA, one strand shown

One assay addresses T1, ERF (Homo sapiens, UniProt P50548 1-548).
T1 sequence: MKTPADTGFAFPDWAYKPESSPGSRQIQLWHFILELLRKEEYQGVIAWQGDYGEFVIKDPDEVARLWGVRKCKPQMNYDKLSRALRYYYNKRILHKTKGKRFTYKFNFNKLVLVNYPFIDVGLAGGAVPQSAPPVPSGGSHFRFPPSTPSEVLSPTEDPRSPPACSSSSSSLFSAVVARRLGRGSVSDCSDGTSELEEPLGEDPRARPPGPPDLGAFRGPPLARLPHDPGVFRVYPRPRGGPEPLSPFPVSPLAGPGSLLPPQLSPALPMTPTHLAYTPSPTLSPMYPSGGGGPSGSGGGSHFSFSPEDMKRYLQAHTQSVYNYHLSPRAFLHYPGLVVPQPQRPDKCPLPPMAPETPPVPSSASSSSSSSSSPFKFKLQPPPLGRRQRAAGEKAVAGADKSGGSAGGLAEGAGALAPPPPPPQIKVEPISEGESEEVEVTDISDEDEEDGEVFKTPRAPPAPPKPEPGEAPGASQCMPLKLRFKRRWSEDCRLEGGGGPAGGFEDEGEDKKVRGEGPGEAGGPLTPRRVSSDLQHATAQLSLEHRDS
The gist of the method: (§1)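 A tag-only sample was pooled with DNA-barcoded human transcription factors that had been expressed in yeast as GST fusions and captured on glutathione beads. The pools were incubated for 30 min at room temperature with 200 nmole of a random double-stranded 16-mer DNA library in Tris/NaCl/DTT/glycerol buffer, then washed, crosslinked with 0.1% formaldehyde, proximity-ligated (BsaI/T4 ligase, 1 h, 37 °C), PCR-amplified and sequenced on an Illumina NextSeq500. Binding signal is each hexamer's read frequency for a factor divided by its frequency for the tag-only sample.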

The next assay deals with T2, ETV3L (Homo sapiens, UniProt Q6ZN32 1-361).
T2 sequence: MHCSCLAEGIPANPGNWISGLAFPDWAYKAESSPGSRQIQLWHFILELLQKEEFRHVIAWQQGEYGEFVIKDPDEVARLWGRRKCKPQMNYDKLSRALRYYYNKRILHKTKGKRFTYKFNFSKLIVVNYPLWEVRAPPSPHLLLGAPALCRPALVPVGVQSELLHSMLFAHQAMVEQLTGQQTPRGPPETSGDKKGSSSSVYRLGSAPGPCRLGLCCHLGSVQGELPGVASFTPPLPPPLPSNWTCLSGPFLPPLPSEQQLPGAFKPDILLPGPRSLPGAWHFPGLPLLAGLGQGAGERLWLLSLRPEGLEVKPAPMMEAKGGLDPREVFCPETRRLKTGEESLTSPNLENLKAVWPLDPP
The essentials:
as §1

In another assay the target is T3, ETS2 (Homo sapiens, UniProt P15036 1-469).
T3 sequence: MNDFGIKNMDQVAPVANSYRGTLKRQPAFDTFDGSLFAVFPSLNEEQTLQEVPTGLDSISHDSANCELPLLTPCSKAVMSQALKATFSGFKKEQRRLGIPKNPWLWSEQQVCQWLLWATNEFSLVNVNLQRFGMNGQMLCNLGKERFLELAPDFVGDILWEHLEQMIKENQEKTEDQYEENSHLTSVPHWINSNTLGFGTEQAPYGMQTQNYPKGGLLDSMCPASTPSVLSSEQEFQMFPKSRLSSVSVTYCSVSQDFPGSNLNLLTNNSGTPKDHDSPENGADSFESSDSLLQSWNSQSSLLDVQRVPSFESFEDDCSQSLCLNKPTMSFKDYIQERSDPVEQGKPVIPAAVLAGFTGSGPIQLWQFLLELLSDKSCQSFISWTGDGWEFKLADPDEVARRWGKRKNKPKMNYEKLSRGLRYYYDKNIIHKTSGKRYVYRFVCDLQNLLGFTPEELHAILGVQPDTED
The essentials: as §1

A further assay deals with T4, ETV7 (Homo sapiens, UniProt Q9Y603 1-341).
T4 sequence: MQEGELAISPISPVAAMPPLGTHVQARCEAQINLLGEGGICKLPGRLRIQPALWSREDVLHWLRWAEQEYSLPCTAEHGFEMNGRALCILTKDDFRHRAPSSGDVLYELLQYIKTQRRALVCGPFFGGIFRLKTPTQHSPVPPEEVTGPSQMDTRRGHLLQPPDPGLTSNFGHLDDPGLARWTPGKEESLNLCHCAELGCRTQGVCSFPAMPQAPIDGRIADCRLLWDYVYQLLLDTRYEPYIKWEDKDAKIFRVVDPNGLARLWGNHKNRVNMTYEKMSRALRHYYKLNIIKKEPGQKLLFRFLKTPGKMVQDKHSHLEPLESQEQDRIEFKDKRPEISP
The essentials: as §1

A further assay addresses ETV6 (Homo sapiens, UniProt P41212 1-452). The essentials: as §1
The next assay concerns the target T5, ELF5 (Homo sapiens, UniProt Q9UKW6-2 1-255).
T5 sequence: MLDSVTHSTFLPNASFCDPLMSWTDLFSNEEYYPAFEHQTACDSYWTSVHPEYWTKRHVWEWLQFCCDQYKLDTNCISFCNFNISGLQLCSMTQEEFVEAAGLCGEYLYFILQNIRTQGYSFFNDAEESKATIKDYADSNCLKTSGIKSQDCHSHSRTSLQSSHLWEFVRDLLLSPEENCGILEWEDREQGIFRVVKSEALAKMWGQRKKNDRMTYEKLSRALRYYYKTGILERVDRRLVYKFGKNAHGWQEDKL
The essentials:
as §1

Another assay has as its target T6, ETV3 (Homo sapiens, UniProt P41162-2 1-143).
T6 sequence: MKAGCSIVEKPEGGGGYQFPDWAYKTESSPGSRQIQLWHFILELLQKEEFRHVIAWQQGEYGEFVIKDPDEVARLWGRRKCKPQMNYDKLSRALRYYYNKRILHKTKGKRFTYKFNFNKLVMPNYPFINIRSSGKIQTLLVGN
The essentials: as §1

The next assay addresses T7, SPDEF (Homo sapiens, UniProt O95238 1-335).
T7 sequence: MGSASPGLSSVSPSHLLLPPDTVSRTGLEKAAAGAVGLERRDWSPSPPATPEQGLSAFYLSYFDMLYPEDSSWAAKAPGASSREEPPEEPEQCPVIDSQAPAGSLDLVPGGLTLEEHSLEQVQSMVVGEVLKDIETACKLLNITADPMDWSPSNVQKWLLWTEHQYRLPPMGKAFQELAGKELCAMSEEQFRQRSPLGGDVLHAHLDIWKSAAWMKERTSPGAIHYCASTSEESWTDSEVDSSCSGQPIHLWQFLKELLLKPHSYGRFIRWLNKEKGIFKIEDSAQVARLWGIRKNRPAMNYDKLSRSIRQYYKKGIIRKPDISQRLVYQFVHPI
The gist of the method: as §1

Sequence of ETV6 (P41212 whole entry): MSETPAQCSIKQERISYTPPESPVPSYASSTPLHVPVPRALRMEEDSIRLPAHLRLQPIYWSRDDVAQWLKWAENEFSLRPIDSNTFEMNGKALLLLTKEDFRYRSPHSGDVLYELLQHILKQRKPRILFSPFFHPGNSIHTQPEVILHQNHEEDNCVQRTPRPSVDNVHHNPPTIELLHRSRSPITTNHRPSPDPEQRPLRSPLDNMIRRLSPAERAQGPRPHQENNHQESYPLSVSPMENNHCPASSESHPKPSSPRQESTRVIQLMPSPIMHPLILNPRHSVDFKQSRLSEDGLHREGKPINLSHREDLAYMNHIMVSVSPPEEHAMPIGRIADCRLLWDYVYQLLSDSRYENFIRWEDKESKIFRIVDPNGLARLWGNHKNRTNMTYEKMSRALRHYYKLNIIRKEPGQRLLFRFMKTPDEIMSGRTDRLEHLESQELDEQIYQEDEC

ATCATT: the binding signal with ERF is 1.13 fold enrichment (6-mer frequency, TF over GST control); in the assay with ETV3L, 1.07 fold enrichment (6-mer frequency, TF over GST control); with ETS2, 1.01 fold enrichment (6-mer frequency, TF over GST control); with ETV7 it was 1.01 fold enrichment (6-mer frequency, TF over GST control); with ETV6 it was 1.06 fold enrichment (6-mer frequency, TF over GST control).

As for TTATCA, the binding signal with ERF was 1.14 fold enrichment (6-mer frequency, TF over GST control); with ETV3L, 1.15 fold enrichment (6-mer frequency, TF over GST control); in the assay with ETS2, 1.04 fold enrichment (6-mer frequency, TF over GST control); with ETV7, 1.03 fold enrichment (6-mer frequency, TF over GST control); with ELF5 it was 1.07 fold enrichment (6-mer frequency, TF over GST control); with ETV3, 1.09 fold enrichment (6-mer frequency, TF over GST control). Besides, the binding signal in the assay with ETV6 was 1 fold enrichment (6-mer frequency, TF over GST control).

For the sequence CGATCA, the binding signal with ERF was 1.09 fold enrichment (6-mer frequency, TF over GST control); in the assay with ETV3L, 1.1 fold enrichment (6-mer frequency, TF over GST control); with ETS2, 1.19 fold enrichment (6-mer frequency, TF over GST control); with ETV7, 1.08 fold enrichment (6-mer frequency, TF over GST control); in the assay with ETV3, 1.1 fold enrichment (6-mer frequency, TF over GST control); in the assay with ETV6, 1.05 fold enrichment (6-mer frequency, TF over GST control).

Regarding AGATAA, the binding signal with ERF was 1.02 fold enrichment (6-mer frequency, TF over GST control); with ETV3L it was 1.09 fold enrichment (6-mer frequency, TF over GST control); with ETS2, 1.04 fold enrichment (6-mer frequency, TF over GST control); in the assay with ETV6 it was 1.06 fold enrichment (6-mer frequency, TF over GST control).

On to TAGTCT, for which the binding signal was 1.17 fold enrichment (6-mer frequency, TF over GST control) with ERF; 1.04 fold enrichment (6-mer frequency, TF over GST control) in the assay with ETV3L; 1.09 fold enrichment (6-mer frequency, TF over GST control) in the assay with ETS2; 1.04 fold enrichment (6-mer frequency, TF over GST control) with ELF5; 1.12 fold enrichment (6-mer frequency, TF over GST control) with ETV3; 1.02 fold enrichment (6-mer frequency, TF over GST control) with ETV6.

Turning to TCCCAG, the binding signal with ERF is 1.05 fold enrichment (6-mer frequency, TF over GST control); in the assay with ETV3L, 1.08 fold enrichment (6-mer frequency, TF over GST control); with SPDEF, 1.07 fold enrichment (6-mer frequency, TF over GST control); with ETV7 it was 1.16 fold enrichment (6-mer frequency, TF over GST control); with ELF5, 1.12 fold enrichment (6-mer frequency, TF over GST control); with ETV3, 1.07 fold enrichment (6-mer frequency, TF over GST control).

In the case of CTGGCC, the binding signal in the assay with ERF was 1.19 fold enrichment (6-mer frequency, TF over GST control); in the assay with ETV3L, 1.11 fold enrichment (6-mer frequency, TF over GST control); with ETS2, 1.17 fold enrichment (6-mer frequency, TF over GST control); with ETV7 it was 1.03 fold enrichment (6-mer frequency, TF over GST control); with ELF5, 1.01 fold enrichment (6-mer frequency, TF over GST control); in the assay with ETV3, 1.06 fold enrichment (6-mer frequency, TF over GST control). Moreover, the binding signal with ETV6 was 1.23 fold enrichment (6-mer frequency, TF over GST control).

CTACAG: the binding signal in the assay with ERF was 1.01 fold enrichment (6-mer frequency, TF over GST control); with ETV3L it was 1.13 fold enrichment (6-mer frequency, TF over GST control); with SPDEF, 1.09 fold enrichment (6-mer frequency, TF over GST control); with ELF5, 1.08 fold enrichment (6-mer frequency, TF over GST control); with ETV6 it was 1.03 fold enrichment (6-mer frequency, TF over GST control).
